In all, about 140,000 compounds went through this assay and about 220 (0.16%) were called active. The sample as a whole holds a higher share of actives than the screen did. Values without a mark were called inactive. Cut-off read from the data, not from the text of the source: active = inhibition above about 50%; inactive = the rest.
The compounds below were run on YopH tyrosine phosphatase [Yersinia enterocolitica] (assay: inhibition of Yersinia YopH phosphatase – biochemical, fluorescence Ex485/Em525, primary screen (AID 898)). Conditions: hits give high values, concentration not given here.

Compound | inhibition
Cc1ccc(-n2c(SCC(=O)Nc3ncc(Cl)cc3Cl)nc3ccccc32)cc1 | 8.79%
COc1cccc(NC(=S)NCc2ccco2)c1 | -28.3%
COc1ccc(OC)c(C(=O)CSc2nnc(-c3cccs3)o2)c1 | -17.3%
O=C(NC1CCCCCC1)c1cccnc1Sc1ccc(Cl)cc1 | -17.2%
CC(=O)Nc1ccc(C(=O)OCC(=O)Nc2ccc([N+](=O)[O-])cc2C(F)(F)F)cc1 | -15.8%
C=CCOc1ccc(/C=N/NC(=O)C(C)Sc2ccccn2)cc1OCC (stereo unspecified) | -28.1%
C=CCn1c(SCC(N)=O)nnc1-c1cc2c(s1)CCC(CC)C2 (stereo unspecified) | -11%
COC(=O)NNC(=O)C1CCC(C)CC1 (stereo unspecified) | -19.5%
Cc1ccc(OCc2nnc(SC3CCc4ccccc4C3=O)n2C)cc1 (stereo unspecified) | -10.2%
NC1=NN(c2cccc(C(=O)O)c2)C(=O)C1 | -7.9%
C=CCNC(=S)NNC(=O)COc1c(Cl)cc(Cl)cc1Cl | -25.1%
CC1(C)C2CC=C(/C=N/NC(=O)c3ccc(Cl)cc3)C1C2 (stereo unspecified) | -29.6%
COc1ccc(-c2nnc(SCC(=O)c3cccs3)o2)c(OC)c1 | 90.3% (active)
COc1cc(OC)cc(C(=O)N[C@H](C(=O)OCC(=O)NC(C)c2ccccc2)C(C)C)c1 (stereo partly specified) | -27.4%
CC(NC(=O)C(=O)NN=C1CCC(C(C)(C)C)CC1)c1ccccc1 (stereo unspecified) | -22%
CCc1ccc(C(=O)OCC(=O)Nc2cccc(S(=O)(=O)NC3=NCCCCC3)c2)cc1 | -20.5%
COc1ccccc1-c1nnc(NC(=O)c2ccc3ncsc3c2)o1 | -9.55%
O=C(NCCC1=CCCCC1)c1ccc(Cl)c([N+](=O)[O-])c1 | -21.9%
CCc1ccc(NC(=O)C(C)OC(=O)/C=C/c2cccc([N+](=O)[O-])c2)cc1 (stereo unspecified) | -14.1%

Compound | inhibition
CN1CCN(c2ccc(NC(=O)c3ccc4c(c3)[nH]c(=O)n4Cc3ccc(F)cc3)cc2)CC1 | -24.8%
CC1=C(C)CC(C(=O)NNC(=O)c2csc3c2CCC(C(C)(C)C)C3)C(C(=O)O)C1 (stereo unspecified) | -33.4%
Cc1cc([N+](=O)[O-])ccc1NC(=O)C1CCCO1 (stereo unspecified) | -25.6%
Cc1cc(C(=O)CSc2nc(N)cc(=O)[nH]2)c(C)n1-c1cccc(F)c1 | -16.4%
CCOC(=O)C1=C(c2ccc(OC)cc2)C(=O)c2ccccc2C1=O | 16.7%
COc1cc(C(=S)NC2CCCCC2)ccc1O | -30.2%
CCNC(=S)N(CCc1c(C)[nH]c2ccc(C)cc12)Cc1ccco1 | -11.6%
Cc1ccccc1/[N+]([O-])=C/c1ccncc1 | 77.8% (active)
CCCCc1cc2c(s1)CCCC/C2=N/O | -2.52%
CC(=O)NC1C(OCc2ccccc2)OC(COC(C)=O)C(OC(C)=O)C1OC(C)=O (stereo unspecified) | -23.9%
Cc1c(NC(=S)Nc2ccccc2)c(=O)n(-c2ccccc2)n1C | -29.6%
C=CCNC(=O)/C=C/c1ccc(C(C)C)cc1 | -23.5%
C/C(=N/NC(=S)Nc1ccccc1)c1ccc2c(c1)OCO2 | -22.5%
CN(C)CCNC(=O)Cc1ccc([N+](=O)[O-])cc1 | -24.9%
O=C(NC(=S)Nc1cc(C(F)(F)F)ccc1N1CCOCC1)c1ccc(-c2cccc(Cl)c2)o1 | -11.4%
CC(C)c1nccn1S(=O)(=O)c1cc([N+](=O)[O-])ccc1Cl | -25.1%
CCNC(=S)N1CCC(c2nc3cc(C)c(C)cc3[nH]2)CC1 | -17.7%
Clc1ccc(C2=CSC3=Nc4cccc5cccc(c45)N23)cc1 | 76.1% (active)
COC(=O)Cc1ccc(NC(=S)NCc2ccccc2)cc1 | -21.4%

Compound | inhibition
O=C(NCCOc1ccccc1Cl)C(=O)Nc1ccccc1 | -35.1%
CCOC(=O)c1c(C)[nH]c2c1-c1ccccc1C(=O)C2=O | 78.7% (active)
Cc1ccc2c(c1)C1CN(C)CCC1N2C(=O)c1ccccc1NS(=O)(=O)c1ccc(F)cc1C (stereo unspecified) | -30.2%
Cc1ccc(NC(=O)Cn2cccc2C2=NC(c3ccccc3)CO2)c(C)c1 (stereo unspecified) | -4.93%
Cc1ccc2c(CC(=O)NCc3cccs3)coc2c1 | -29.9%
CCC(C)(C(=O)Nc1ccccc1C)N(C(=O)CNC(C)=O)c1ccc(C)cc1 (stereo unspecified) | -34.2%
Cc1ccc(S(=O)(=O)N2CCOCC2)cc1C(=O)NC(=S)N(Cc1ccccc1)C(C)C | -13.5%
CCCN1CNC(=S)N(CCc2ccccc2)C1 | -20.8%
COc1ccc(OCC(=O)Nc2cc(C)c(Cl)cc2OC)c([N+](=O)[O-])c1 | -16.9%
O=C(COC(=O)/C=C/c1ccc(S(=O)(=O)N2CCCCCC2)cc1)NCc1ccccc1Cl | -43.5%
Cc1cc(SCC(=O)NCCN2C(=O)CSC2=O)nc2ccccc12 | -4.76%
CCCCNC(=O)C1CCC(CNS(=O)(=O)c2ccc(NC(C)=O)cc2)CC1 (stereo unspecified) | -25.8%
CCN(CC)CCn1c(/N=C/c2cc(Br)ccc2O)nc2ccccc21 | -20.7%
O=C(CSc1nc2ccccc2[nH]1)Nc1nc(-c2ccccc2)c(-c2ccccc2)o1 | -23.6%
NNc1nc2c(Cl)cccc2s1 | -22%
O=C(O)CCS(=O)(=O)c1ccc(-c2ccccc2)cc1 | -26.8%
Cc1ccc(S(=O)(=O)N(NC2=NS(=O)(=O)c3ccccc32)C(=O)c2ccccc2)cc1 | -28.4%
C/C(=N\NC(=O)c1ccc(CSc2nc(C)cc(C)n2)cc1)C1CCCCC1 | -27.2%

— PubChem BioAssay AID898 (University of Pittsburgh Molecular Library Screening Center, 2007)
